Screens from PubChem.
This is a sample that favours compounds with a hit; in the whole collection about 2.9% have one here.
ADAM17 inh: ADAM17 inhibition, QFRET primary screen; 370,000 compounds, 0.83% hits; P78536; inhibition, % at 6.95 µM; AID 720648; recombinant ADAM17, EDANS/DABCYL FRET peptide cleavage;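 active = inhibition above the mean of compounds lying between control limits plus 3 SD, set per campaign, cut at about 8.5% in these data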
PLC-beta3 inh: inhibitors of human phospholipase C beta3. Q01970. Purified PLC-beta3, fluorogenic substrate, fluorescence. inhibition, % at 12.2 µM. 370,000 compounds, 0.18% hits; in the data active = inhibition above about 11%
ADAM10 inh: inhibits human ADAM10; recombinant ADAM10, EDANS/DABCYL FRET peptide cleavage, 3 h; inhibition, % at 7 µM; 370,000 compounds, 0.62% hits;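 active = inhibition above a per-campaign cutoff equal to the mean of compounds falling between control-based bounds plus 3 SD, cut at about 20% in these data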
proKLK7 act: activators of human kallikrein-7 zymogen; P49862; purified proKLK7, EDANS-DABCYL substrate fluorescence; 100% is mature enzyme control, 0% vehicle; activation, % at 7 µM; 370,000 compounds, 0.9% hits;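 active = activation above the mean of all tested compounds plus 3 SD, computed per campaign excluding outliers beyond control limits, cut at about 13% in these data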
Target sequence (P49862 whole entry, looked up): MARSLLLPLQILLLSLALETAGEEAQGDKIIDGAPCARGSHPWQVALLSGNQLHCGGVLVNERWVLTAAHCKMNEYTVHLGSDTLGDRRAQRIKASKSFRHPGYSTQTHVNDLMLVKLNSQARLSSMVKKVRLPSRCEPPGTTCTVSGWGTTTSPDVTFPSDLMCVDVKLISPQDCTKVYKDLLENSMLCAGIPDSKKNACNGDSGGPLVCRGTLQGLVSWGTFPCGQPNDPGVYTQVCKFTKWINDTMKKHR
PLC-gamma1 inh: blocks human PLC-gamma1 enzyme activity | purified PLC-gamma1, fluorogenic substrate, fluorescence | 370,000 compounds, 0.84% hits | P19174 | AID 720700 | inhibition, % at 12.2 µM
PLCgamma1 ctr: counter-screen for PLC-beta3 inhibitors: inhibitors of human PLC-gamma1; shares compounds with PLC-gamma1 inh; purified PLC-gamma1, fluorogenic substrate, fluorescence; inhibition, % at 12.3 µM; 3,300 compounds, 3.1% hits
PLCb3 confirm: confirmation of human PLC-beta3 inhibitors | 3,300 compounds, 1% hits | shares compounds with PLC-gamma1 inh | inhibition, % at 12.3 µM | purified PLC-beta3, fluorogenic substrate fluorescence; in the data active = inhibition above about 11%
Hits are given with their value; i = inactive; nt = not tested or not shown. Rule as the data show it, unless noted: active = inhibition above about 9.5%; inactive = the rest.

SMILES	ADAM17 inh	PLC-beta3 inh	ADAM10 inh	proKLK7 act	PLC-gamma1 inh	PLCgamma1 ctr	PLCb3 confirm
CC1CCC(NC(=O)CN2C(=O)c3ccccc3S2(=O)=O)CC1 (stereo not drawn)	i	i	i	i	12	i	i
CCCn1c(=S)[nH]c2cc(C(=O)N3CCN(C4CCCCC4)CC3)ccc2c1=O	i	i	i	i	i	nt	nt
O=S1(=O)CCN2C(c3ccco3)=CSC2=N1	i	i	i	i	i	nt	nt
COC(=O)C[C@H]1C=C[C@@H](C(C(=O)OC)C(=O)OC)CN1C(C)=O	i	i	i	i	31	i	i
CCNc1sc(C(=O)c2cccs2)c(N)c1C#N	i	i	i	i	i	nt	nt
COc1cc(S(=O)(=O)N2CCC(O)(c3cccc(C(F)(F)F)c3)CC2)ccc1-n1cnnn1	i	i	i	i	i	nt	nt
CC1(C)Cc2ccccc2C(/C(=N/O)C(N)=O)=N1	i	i	i	i	11	i	i
C#CCN(C)CC/C=C1\c2ccccc2CSc2ccccc21	i	i	i	i	10	i	i
C[C@@H]1CCCCO[C@@H](CN(C)CC2CCCCC2)[C@@H](C)CN([C@H](C)CO)C(=O)c2cc(NC(=O)Nc3ccc4c(c3)OCO4)ccc2O1	i	i	i	i	i	nt	nt
CCCCn1c(N)c(N(CCC(C)C)C(=O)COC(=O)c2ccccc2)c(=O)[nH]c1=O	i	i	i	i	i	nt	nt
Cc1ccc(NC(=O)COc2cccc3ccc(C)nc23)c(Br)c1	i	i	i	i	12.6	i	i
CC(=O)Nc1ccc(OC(=O)c2ccc(Cl)cc2)cc1	i	11	i	i	i	i	i
O=[N+]([O-])c1ccc(-c2c(O)c3ccccc3c3nc4ccccc4nc23)cc1	i	11	i	i	i	i	i
Cc1ccc(N2CC(C(=O)OCC(=O)NNC(=O)c3ccccc3)CC2=O)cc1 (stereo not drawn)	i	i	i	i	10.7	i	i
CCc1cc(=O)oc2c3c(cc(OCC(=O)NCc4ccncc4)c12)OC(C)(C)CC3	i	i	i	i	i	nt	nt
Cc1cccc(OCC(=O)OCC(=O)N2CCCc3ccccc32)c1C	i	i	i	i	11	i	i
Cc1cc(C)c2oc(=O)cc(CN3CCOCC3)c2c1	i	i	i	i	i	nt	nt
O=C(c1ccco1)N1CCN(Cc2nnc(-c3ccccc3F)o2)CC1	i	i	i	i	9.8	i	i
COC(=O)C1=C(C)N(Cc2ccc(C(F)(F)F)cc2)C(=NCc2ccccc2C(F)(F)F)NC1c1cccc(Cl)c1 (stereo not drawn)	i	i	i	i	i	nt	nt
O=C(O)c1cc2c(s1)-c1ccccc1CC2	i	i	i	i	i	nt	nt
O=C1CC(N2CCN(Cc3ccccc3)CC2)C(=O)N1c1ccc2c(c1)OCCO2 (stereo not drawn)	i	i	i	i	i	nt	nt
CC(C)CC(=O)Nc1c2c(nn1-c1ccc(F)cc1)CSC2	i	12	i	i	i	i	i
Cc1ccc(SCC(=O)Nc2cccc(NC(=O)c3ccco3)c2)cc1	i	i	i	i	i	nt	nt
CCc1ccc(C(=O)NNc2cc(Cl)ccc2Cl)cc1	i	i	i	i	10.0	i	i
COC(=O)[C@H]1C[C@@]2(O)CN(S(=O)(=O)c3ccc(C)cc3)C[C@@]2(OC(=O)NC2CCCC2)C[C@H]1C(=O)OC	i	i	i	i	9.7	i	i
CCOC(=O)C1CCN(Cc2cnc(Oc3ccc(OC)cc3)s2)CC1	i	11	i	i	i	i	i
CCN(Cc1ccccc1)C(=O)Cn1cc2c(n1)CCCC2	i	i	i	i	10	i	i
Cn1cc(/C=N/NC(N)=S)c2ccccc21	i	i	i	i	10.1	i	i
CCC(C)N(C(=O)CN1C(=O)C2CCCCN2C(=O)c2ccccc21)C(C)CC (stereo not drawn)	i	i	i	i	i	nt	nt
